Laboratory results as given in PubChem BioAssay.
The source made the active and inactive calls.

Key:
[1] = tested on: PRMT1 (protein arginine N-methyltransferase 1); assay: PRMT1 binders on small-molecule microarrays, primary screen, biochemical, small-molecule microarray, 635 nm fluorescence (AID 1088); details: small-molecule microarray binding, higher = more signal;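 further: binding of Prmt1 protein to compounds spotted on small-molecule microarray slides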
[2] = yeast growth modulation, basal conditions, primary screen, YJM789 clinical isolate, OD600, 24 h (AID 1089);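 further: growth of clinical yeast isolate S. cerevisiae YJM 789 seeded 1000 cells per well; test concentration not given here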; details: S. cerevisiae YJM789 growth, higher = more signal, called active from +8 up or from −8 down
[3] = fission yeast growth modulation, primary screen, strain 972, OD600, 24 h, no modulator (AID 1090);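 further: basal condition with compound alone and no growth modifier present; test concentration not given here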; details: S. pombe 972 growth, higher = more signal, called active from +8 up or from −8 down
[4] = S. cerevisiae growth modulation with rapamycin, primary screen, strain BY4716, OD600, 96 h (AID 1091); details: higher = more signal, called active from +8 up or from −8 down; further: test concentration not given here
[5] = target: Torsin-1A-interacting protein 2 (Homo sapiens) (UniProt Q8NFQ8); assay: LULL1 binders on small-molecule microarray, primary screen, cell lysate, human LULL1 lysate, 635/667 nm fluorescence (AID 1092); details: hLULL1 lysate binding, 635 nm fluorescence, higher = more signal;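 further: probe is lysate of COS7 cells overexpressing human LULL1; score merges per-feature 667 nm fluorescence with signal-to-noise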
Sequence of Torsin-1A-interacting protein 2 (Homo sapiens) (Q8NFQ8 whole entry, looked up): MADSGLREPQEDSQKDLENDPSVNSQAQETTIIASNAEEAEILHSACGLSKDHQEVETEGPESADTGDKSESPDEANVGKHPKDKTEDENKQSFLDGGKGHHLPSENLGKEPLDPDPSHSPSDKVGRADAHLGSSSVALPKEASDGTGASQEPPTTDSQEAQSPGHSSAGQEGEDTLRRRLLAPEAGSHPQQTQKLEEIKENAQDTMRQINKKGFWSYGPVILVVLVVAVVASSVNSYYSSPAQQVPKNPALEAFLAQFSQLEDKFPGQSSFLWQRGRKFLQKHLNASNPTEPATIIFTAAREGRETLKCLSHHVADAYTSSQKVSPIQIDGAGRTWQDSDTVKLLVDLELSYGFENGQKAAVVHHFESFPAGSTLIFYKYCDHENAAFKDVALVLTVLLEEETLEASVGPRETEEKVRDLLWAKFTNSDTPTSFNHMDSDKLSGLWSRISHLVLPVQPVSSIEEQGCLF

[6] = E. coli growth modulation, two-sided OD650, primary screen, E. coli filamentation project, strain DRC41, 24 h (AID 1093); details: OD650, 24 h, higher = more signal, called active from +8 up or from −8 down;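 further: MC1000 strain lacking acrAB efflux and sulA so SOS filamentation is blocked; test concentration not given here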
[7] = small-molecule microarray binders of probe aLefty2, primary screen, biochemical, biotinylated probe, 635/667 nm fluorescence (AID 1094); details: higher = more signal;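 further: score merges spot fluorescence near 667 nm with spot signal-to-noise ratio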
[8] = tested on: Noggin (protein binding on small-molecule microarray); assay: Noggin binders on small-molecule microarray, primary screen, biochemical, 635/667 nm fluorescence (AID 1095); details: 635 nm fluorescence, higher = more signal;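 further: score merges 667 nm feature fluorescence with signal to noise over triplicate slides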
[9] = target: Neurogenic locus notch homolog protein 3 (Homo sapiens) (UniProt Q9UM47); assay: NOTCH3 binders on small-molecule microarray, primary screen, biochemical, 635/667 nm fluorescence (AID 1096); details: NOTCH3 binding, 635 nm fluorescence, higher = more signal
Sequence of Neurogenic locus notch homolog protein 3 (Homo sapiens) (Q9UM47 whole entry, looked up): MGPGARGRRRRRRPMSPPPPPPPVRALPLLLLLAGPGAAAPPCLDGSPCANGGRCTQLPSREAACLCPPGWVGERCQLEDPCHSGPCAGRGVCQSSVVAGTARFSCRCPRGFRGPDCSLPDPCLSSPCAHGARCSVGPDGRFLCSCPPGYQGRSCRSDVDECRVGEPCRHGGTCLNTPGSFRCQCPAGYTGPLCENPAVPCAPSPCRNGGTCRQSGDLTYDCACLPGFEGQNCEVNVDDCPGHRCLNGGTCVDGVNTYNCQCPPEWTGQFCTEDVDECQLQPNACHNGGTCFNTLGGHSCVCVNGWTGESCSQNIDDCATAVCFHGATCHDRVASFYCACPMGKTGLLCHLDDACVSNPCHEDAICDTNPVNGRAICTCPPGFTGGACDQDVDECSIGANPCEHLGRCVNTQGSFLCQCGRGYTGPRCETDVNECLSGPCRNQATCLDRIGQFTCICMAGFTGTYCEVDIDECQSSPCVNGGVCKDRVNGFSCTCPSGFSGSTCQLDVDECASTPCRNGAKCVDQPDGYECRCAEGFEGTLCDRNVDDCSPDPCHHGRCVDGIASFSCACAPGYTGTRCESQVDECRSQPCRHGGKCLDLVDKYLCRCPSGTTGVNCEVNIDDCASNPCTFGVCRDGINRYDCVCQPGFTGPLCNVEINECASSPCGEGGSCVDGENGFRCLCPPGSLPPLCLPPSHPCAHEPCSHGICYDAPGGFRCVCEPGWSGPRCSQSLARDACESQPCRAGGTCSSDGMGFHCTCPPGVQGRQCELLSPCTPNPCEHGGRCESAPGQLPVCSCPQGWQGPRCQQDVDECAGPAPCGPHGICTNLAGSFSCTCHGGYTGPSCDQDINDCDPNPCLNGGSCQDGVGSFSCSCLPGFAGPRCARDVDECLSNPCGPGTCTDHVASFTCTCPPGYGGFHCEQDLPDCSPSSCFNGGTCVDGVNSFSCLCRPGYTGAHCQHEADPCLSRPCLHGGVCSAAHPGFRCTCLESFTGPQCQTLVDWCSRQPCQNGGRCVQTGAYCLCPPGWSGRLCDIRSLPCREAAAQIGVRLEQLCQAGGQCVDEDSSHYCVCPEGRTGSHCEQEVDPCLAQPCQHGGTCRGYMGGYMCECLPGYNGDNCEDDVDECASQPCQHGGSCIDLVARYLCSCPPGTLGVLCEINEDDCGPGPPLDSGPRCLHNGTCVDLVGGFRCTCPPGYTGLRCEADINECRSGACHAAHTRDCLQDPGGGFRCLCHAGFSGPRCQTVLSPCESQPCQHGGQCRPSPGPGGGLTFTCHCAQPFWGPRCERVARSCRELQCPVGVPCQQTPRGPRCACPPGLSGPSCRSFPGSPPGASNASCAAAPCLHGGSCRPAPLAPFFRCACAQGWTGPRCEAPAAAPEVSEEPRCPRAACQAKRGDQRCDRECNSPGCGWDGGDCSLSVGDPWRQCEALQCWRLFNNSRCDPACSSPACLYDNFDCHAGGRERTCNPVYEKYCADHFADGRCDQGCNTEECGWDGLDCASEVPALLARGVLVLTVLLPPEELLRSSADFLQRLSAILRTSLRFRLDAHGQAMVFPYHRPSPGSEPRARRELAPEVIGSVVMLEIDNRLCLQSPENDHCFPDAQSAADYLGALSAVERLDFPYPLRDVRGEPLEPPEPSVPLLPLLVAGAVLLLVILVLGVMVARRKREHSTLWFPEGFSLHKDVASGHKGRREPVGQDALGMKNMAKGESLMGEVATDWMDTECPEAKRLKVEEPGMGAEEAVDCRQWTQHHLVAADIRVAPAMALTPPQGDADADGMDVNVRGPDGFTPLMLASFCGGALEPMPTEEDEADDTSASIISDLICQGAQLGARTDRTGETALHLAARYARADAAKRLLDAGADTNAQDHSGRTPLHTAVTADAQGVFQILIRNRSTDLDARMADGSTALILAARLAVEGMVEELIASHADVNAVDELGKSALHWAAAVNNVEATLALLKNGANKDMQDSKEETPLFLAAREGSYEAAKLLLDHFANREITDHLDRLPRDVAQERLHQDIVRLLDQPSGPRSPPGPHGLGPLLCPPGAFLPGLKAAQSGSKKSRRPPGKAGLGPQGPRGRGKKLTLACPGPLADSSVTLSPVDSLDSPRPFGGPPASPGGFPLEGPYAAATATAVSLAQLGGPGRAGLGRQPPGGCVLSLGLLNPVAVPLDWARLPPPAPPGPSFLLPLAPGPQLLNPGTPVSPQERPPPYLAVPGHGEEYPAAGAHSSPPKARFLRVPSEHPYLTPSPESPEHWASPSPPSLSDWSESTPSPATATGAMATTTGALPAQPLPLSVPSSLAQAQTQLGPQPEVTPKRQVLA

[10] = small-molecule microarray binders of probe aEGFR, primary screen, biochemical, biotinylated probe, 635/667 nm fluorescence (AID 1097); details: higher = more signal;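 further: probe is a biotinylated anti-EGFR antibody binding compounds printed on slides; score combines fluorescence near 667 nm and signal to noise of each spot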
[11] = tested on: Plasmodium falciparum Sir2 (PF13_0152, Sir2A); assay: pfSir2 binders on small-molecule microarrays, primary screen, biochemical, small-molecule microarray, 635 nm fluorescence (AID 1098); details: small-molecule microarray binding, fluorescence 635 nm; higher = more signal;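 further: score merges spot fluorescence intensity with its signal-to-noise ratio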
[12] = small-molecule microarray binders of probe aDKK1, primary screen, biochemical, biotinylated probe, 635/667 nm fluorescence (AID 1099); details: higher = more signal;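 further: score merges 667nm spot fluorescence with signal to noise across triplicate slides; reference of the scale not given here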
[13] = small-molecule microarray binders of probe aCHRDL2, primary screen, biochemical, biotinylated probe, 635/667 nm fluorescence (AID 1100); details: higher = more signal
[14] = splicing luciferase reporter signal modulators, primary screen, spliceosome inhibition project, cell-based, HEK293, splice +/- reporter (AID 1101); details: luminescence, 24 h, higher = more signal, called active from +8 up or from −8 down;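 further: HEK293 cells carrying a splicing-competent luciferase reporter gene; test concentration not given here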
[15] = target: Fibroblast growth factor 10 (Homo sapiens) (UniProt O15520); assay: FGF10 binders on small-molecule microarrays, primary screen, biochemical, small-molecule microarray, 635 nm fluorescence (AID 1102); details: FGF10 binding, fluorescence 635 nm, higher = more signal
Sequence of Fibroblast growth factor 10 (Homo sapiens) (O15520 whole entry, looked up): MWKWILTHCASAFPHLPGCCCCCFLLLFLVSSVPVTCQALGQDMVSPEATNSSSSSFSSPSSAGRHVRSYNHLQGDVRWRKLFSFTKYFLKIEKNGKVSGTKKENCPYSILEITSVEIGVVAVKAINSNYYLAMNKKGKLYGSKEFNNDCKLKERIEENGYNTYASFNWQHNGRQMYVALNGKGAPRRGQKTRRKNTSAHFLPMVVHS

[16] = tested on: glycogen synthase kinase-3 (GSK3A per assay name; protocol says GSK3B); assay: GSK3 binders on small-molecule microarrays, primary screen, biochemical, small-molecule microarray, 635 nm fluorescence, GSK3A (AID 1103); details: small-molecule microarray binding, fluorescence 635 nm; higher = more signal; further: the record names both GSK3A and GSK3B
[17] = target: Epidermal growth factor receptor (Homo sapiens) (UniProt P00533); assay: EGFR binders on small-molecule microarrays, primary screen, biochemical, small-molecule microarray, 635 nm fluorescence (AID 1104); details: EGFR binding, higher = more signal;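 further: score merges 667 nm emission intensity with spot signal to noise over triplicate slides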
Sequence of Epidermal growth factor receptor (Homo sapiens) (P00533 whole entry, looked up): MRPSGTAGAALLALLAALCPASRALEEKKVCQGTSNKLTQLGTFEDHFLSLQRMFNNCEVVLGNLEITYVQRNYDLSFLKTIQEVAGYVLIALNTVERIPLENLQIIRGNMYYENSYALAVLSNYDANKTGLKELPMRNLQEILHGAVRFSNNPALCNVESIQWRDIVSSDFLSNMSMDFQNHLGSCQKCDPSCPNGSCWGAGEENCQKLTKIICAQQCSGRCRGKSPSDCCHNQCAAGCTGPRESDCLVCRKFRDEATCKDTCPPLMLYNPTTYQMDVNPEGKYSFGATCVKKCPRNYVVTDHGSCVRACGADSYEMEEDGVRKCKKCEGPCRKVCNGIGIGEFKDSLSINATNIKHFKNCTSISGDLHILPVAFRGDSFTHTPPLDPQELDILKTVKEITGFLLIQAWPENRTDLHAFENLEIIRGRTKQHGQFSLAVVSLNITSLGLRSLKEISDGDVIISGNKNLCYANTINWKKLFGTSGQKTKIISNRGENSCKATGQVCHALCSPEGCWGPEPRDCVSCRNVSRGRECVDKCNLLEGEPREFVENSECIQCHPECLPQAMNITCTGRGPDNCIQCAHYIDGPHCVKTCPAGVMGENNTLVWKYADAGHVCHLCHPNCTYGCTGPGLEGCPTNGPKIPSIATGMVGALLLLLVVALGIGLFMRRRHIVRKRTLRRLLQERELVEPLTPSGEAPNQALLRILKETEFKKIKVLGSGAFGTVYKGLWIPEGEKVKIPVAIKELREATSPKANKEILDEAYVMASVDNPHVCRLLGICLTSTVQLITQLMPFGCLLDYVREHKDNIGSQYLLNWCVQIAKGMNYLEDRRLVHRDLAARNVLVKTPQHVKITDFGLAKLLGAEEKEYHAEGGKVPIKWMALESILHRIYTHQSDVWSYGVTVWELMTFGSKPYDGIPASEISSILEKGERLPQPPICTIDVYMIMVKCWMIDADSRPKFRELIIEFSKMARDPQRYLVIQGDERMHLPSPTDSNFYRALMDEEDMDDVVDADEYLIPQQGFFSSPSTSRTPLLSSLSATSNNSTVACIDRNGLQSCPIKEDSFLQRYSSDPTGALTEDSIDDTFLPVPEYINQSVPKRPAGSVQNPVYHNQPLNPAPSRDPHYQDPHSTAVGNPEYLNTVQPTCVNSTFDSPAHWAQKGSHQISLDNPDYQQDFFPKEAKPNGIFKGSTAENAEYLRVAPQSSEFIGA

[18] = target: Follistatin-related protein 3 (Homo sapiens) (UniProt O95633); assay: FSTL3 binders on small-molecule microarrays, primary screen, biochemical, small-molecule microarray, 635 nm fluorescence (AID 1105); details: FSTL3 binding, higher = more signal;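 further: score merges emission near 667 nm and signal to noise per printed spot across three slides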
Sequence of Follistatin-related protein 3 (Homo sapiens) (O95633 whole entry, looked up): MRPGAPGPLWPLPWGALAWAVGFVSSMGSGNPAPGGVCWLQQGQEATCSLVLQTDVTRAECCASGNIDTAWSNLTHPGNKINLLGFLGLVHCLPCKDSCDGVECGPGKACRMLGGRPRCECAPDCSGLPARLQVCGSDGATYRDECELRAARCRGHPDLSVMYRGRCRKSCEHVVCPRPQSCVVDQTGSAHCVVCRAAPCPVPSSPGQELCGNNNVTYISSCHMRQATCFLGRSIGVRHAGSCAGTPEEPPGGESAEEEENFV

[19] = target: Dickkopf-related protein 1 (Homo sapiens) (UniProt O94907); assay: DKK1 binders on small-molecule microarrays, primary screen, biochemical, small-molecule microarray, 635 nm fluorescence scan (AID 1106); details: DKK1 binding, higher = more signal;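 further: score merges emission near 667 nm with signal to noise over three replicate slides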
Sequence of Dickkopf-related protein 1 (Homo sapiens) (O94907 whole entry, looked up): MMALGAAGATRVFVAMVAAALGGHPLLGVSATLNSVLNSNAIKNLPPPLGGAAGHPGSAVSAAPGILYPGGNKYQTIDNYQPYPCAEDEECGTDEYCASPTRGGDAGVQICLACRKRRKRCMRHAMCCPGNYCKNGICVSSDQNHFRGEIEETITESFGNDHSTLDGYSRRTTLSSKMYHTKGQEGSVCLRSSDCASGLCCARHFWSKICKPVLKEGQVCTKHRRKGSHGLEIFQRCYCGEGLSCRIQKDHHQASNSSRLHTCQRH

[20] = tested on: Inhibin beta A chain (activin A); assay: INHBA (activin A) binders on microarrays, primary screen, biochemical, small-molecule microarray, 635 nm fluorescence scan (AID 1107); details: small-molecule microarray binding, higher = more signal;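 further: mouse activin A protein probed at 4.33 µg/mL on printed slides; score merges bound-protein fluorescence near 667 nm with spot signal-to-noise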

Structure (SMILES) | composite z-score [1] | z-score [2] | z-score [3] | z-score [4] | composite z-score [5] | z-score [6] | composite z-score [7] | composite z-score [8] | composite z-score [9] | composite z-score [10] | composite z-score [11] | composite z-score [12] | composite z-score [13] | z-score [14] | composite z-score [15] | composite z-score [16] | composite z-score [17] | composite z-score [18] | composite z-score [19] | composite z-score [20]
O=C1OCCC/C=C\[C@H]2OC34C=CCN(c5ccc6ccccc6c5)C(=O)[C@H]3N(CCCCCO)C(=O)[C@@H]4C12 (stereo not given in full) | -1.23 | -1.56 (inactive) | -1.52 (inactive) | -0.419 (inactive) | -1.77 | -0.72 (inactive) | -0.156 | -0.766 | -0.359 | -0.13 | 0.227 | -0.319 | 0.364 | -0.447 (inactive) | -0.862 | -1.35 | -0.756 | -0.613 | -0.974 | 0.633
[N-]=[N+]=Nc1ccccc1C[C@]1(C(=O)NCc2ccccc2)N=C(c2ccc(OCCCO)cc2)O[C@H]1c1ccccc1N=[N+]=[N-] | 1.52 | 0.422 (inactive) | 1.63 (inactive) | 4.87 (inactive) | 2.53 | 0.362 (inactive) | 0.292 | 0.358 | 1.04 | -0.067 | 1.04 | 0.236 | 0.778 | 0.716 (inactive) | 1.31 | 0.34 | 0.291 | 0.646 | -0.245 | 1.11
COC(=O)[C@]1(Cc2ccccc2)N=C(c2ccc(OCCCO)cc2)O[C@@H]1c1ccccc1N=[N+]=[N-] | 1.52 | -0.701 (inactive) | -1.01 (inactive) | 24.6 (active) | 1.82 | -0.604 (inactive) | -0.0389 | 1.15 | 0.58 | -0.0987 | 1.54 | 0.124 | 0.527 | -1.56 (inactive) | 0.79 | 0.519 | -0.0527 | 0.257 | -0.0949 | 0.796
O=C1N(CCS(=O)(=O)c2ccccc2)c2ccccc2[C@@H]2OC(c3ccc(OCCCO)cc3)=N[C@]12Cc1ccccc1 | 1.56 | -2.18 (inactive) | -2.2 (inactive) | 3.02 (inactive) | 2.45 | 0.736 (inactive) | -0.0248 | 1.59 | 1.12 | -0.0435 | 1.49 | 0.0733 | 0.393 | -0.917 (inactive) | 0.379 | 1.28 | 0.542 | 1.29 | 0.432 | 0.995
COc1ccc([Si](C)(C)[C@H]2[C@H](CC(=O)N3CCC[C@H]3CO)O[C@@]3(C(=O)N(Cc4cccc(N5CCOC5=O)c4)c4ccccc43)[C@@H]2C)cc1 | 1.55 | -1.53 (inactive) | 0.239 (inactive) | -1.71 (inactive) | 1.02 | 1.78 (inactive) | -0.23 | 1.28 | 1.11 | -0.0271 | 0.927 | -0.195 | -0.425 | -0.298 (inactive) | 0.578 | 0.712 | 0.909 | 1.3 | 0.437 | 1.11
O=C1OCC=C[C@H]2OC34C=CCN(Cn5nnc6ccccc65)C(=O)[C@H]3N(CCCCCO)C(=O)[C@@H]4[C@@H]12 (stereo not given in full) | -0.0541 | -0.314 (inactive) | 0.421 (inactive) | -0.582 (inactive) | 2.81 | 1.65 (inactive) | 0.484 | -0.525 | -0.475 | -0.108 | 0.665 | 0.26 | 0.586 | -0.313 (inactive) | -0.658 | -0.614 | -1.31 | -0.77 | -1.29 | -0.212
OCCCC1=CC(C2CC2)N(Cc2cccc(OC(F)(F)F)c2)CC1 (stereo not given) | 0.352 | -2.88 (inactive) | -2.33 (inactive) | -1.72 (inactive) | 0.25 | -0.454 (inactive) | -0.264 | -0.177 | -0.477 | -0.157 | 1.13 | -0.454 | -0.286 | 0.0563 (inactive) | -0.963 | -0.798 | -0.651 | -0.556 | 0.161 | 0.526
C=CCN(Cc1ccccc1)C(=O)C(c1cccs1)N(C(=O)/C=C\C(=O)O)c1ccc(CCOCCO)cc1 (stereo not given) | -0.133 | -1.22 (inactive) | 0.246 (inactive) | -0.391 (inactive) | -0.288 | 1.01 (inactive) | -0.209 | -1.51 | -1.36 | -0.32 | 1.33 | -0.291 | 0.486 | -1.2 (inactive) | -2.15 | -1.28 | -1.43 | -1.27 | -2.18 | -0.753
O=C(CS)NCCCCCNC(=O)[C@H]1C[C@H]2C(=O)NCC(=O)N2[C@H]1c1ccc(O)cc1 | -0.313 | -2.76 (inactive) | 1.02 (inactive) | -1.11 (inactive) | -1.29 | 0.77 (inactive) | -0.179 | -0.177 | -0.905 | -0.132 | 0.394 | -0.164 | 0.699 | -1.35 (inactive) | -1.04 | -1.32 | -0.641 | -0.749 | -0.887 | -0.583
O=C1C2C=CC(C(O)c3ccc(F)cc3)N(Nc3ccc([N+](=O)[O-])cc3)C2C(=O)N1c1ccccc1 (stereo not given) | 1.35 | 0.099 (inactive) | 1.75 (inactive) | 1.96 (inactive) | 3.27 | -0.848 (inactive) | 0.187 | 0.257 | 1.1 | -0.0435 | 1.38 | 0.343 | 0.839 | 0.516 (inactive) | 0.638 | 1.07 | -0.125 | 0.558 | -0.272 | 0.556
